According to the OligoGym collection:

Each sequence was assayed against FIZ1 (assay: pooled miR-30 sensor sort-seq; sequence = guide strand). Conditions: shRNA.
Also: reference of the scale not given here.

Sequence | sensor-assay potency score (higher = more potent)
TGAAGCTGTGCTTGAAACCCTT | -0.439
TCTCGCACTCGGAGCAGCCGAA | -1.41
TTGAAGTCGCGCTCGCAGCGCG | -0.792
TAGATCAGTCCATTCTACTGGG | 0.523
TTCTCGCACTCGGAGCAGCCGA | -1.7
TGAGCGGAACAGCTTCTCGCAC | -1.25
TTGAAGGGCTTCACGTCGGTGT | 0.144
AACAGCTTCTCGCACTCGGAGC | -1.76
TTGAGGTAGCACTCGTGGCGGA | -0.466
TTTCTCACCAGTGTGGACGACC | -0.391
TGGTACAGGGTGTCTTCCGAGG | -1.47

Each sequence was assayed against FKBP10 in the same assay as above. Conditions: shRNA.

Sequence | sensor-assay potency score (higher = more potent)
TTCCTTGTTCCACACATCCAGC | -1.14
TCAAACAGCAGCACAGCACTGC | 0.521
ATAGCTTGAATCAAACTTCTTG | 0.371
TTGAATCAAACTTCTTGCCATC | -0.96
TAATCTTCCTTCTCTCTCCAGG | -0.239
TTGATCAGCCAACCAGAGCCGA | -0.877
TATGGTTTTCTCAGGGTCCTGC | 0.0683
TTGAAGATTAGCACGGCAGAGC | -0.871
TAGCTGGTGTCGAAGAAGGTGC | -0.841
TAGCTTGAATCAAACTTCTTGC | 0.0257
TAGCTGGACAGCGTCCTTCGGG | -1.26
TCGTCGACTGTGATCTTGCCGT | -0.799

What follows are sequences tested against FKBPL in the same assay as above. Conditions: shRNA.

Sequence | sensor-assay potency score (higher = more potent)
TTTCGGTAGGAGGGTCTCGGGG | -1.79
TAATCTGAATAACTGAATCAAG | -1.19
ATGAAGGACAGTTCGTTCTGGA | 0.322
TTGGCATGAAGGACAGTTCGTT | 0.00211
TGACACATGGACTCCAAGCATT | -1.29
TTCCTCACCTTGACACATGGAC | -0.29
TTCCTTCTCGCTAGTCTCCAGC | -1.31
ATCTTCTTGACAAAGCTCCCAT | -0.554
TCTATCGCCAGCACCTTCTTGA | 0.068
TTCGGTAGGAGGGTCTCGGGGC | -0.399
TTGAGTATGCTCTAGAATTTGG | -0.551
TAGTTAGCTCTGTCCAGCCCTC | -1.24

The sequences below were run against FKTN in the same assay as above. Conditions: shRNA.

Sequence | sensor-assay potency score (higher = more potent)
TTTTACATCATCTTTTCCCTGG | 0.348
TTCCAAGCTGTCTTCTACCTTC | -0.104
TGCATTGTCGATACCATCCTAG | -0.739
TATCAGATTTGTAATCTTGTAT | 0.319
TAGACAAGTTCCACTGCTCAGC | -0.942
